CHX counter: affects cycloheximide protein synthesis inhibition readout, counter-screen; AID 2314; 300,000 tested, 12% active; cell reporter, cycloheximide protein synthesis inhibition counterscreen; max response, %; in the data active = max response mostly above about 13%, no sharp cut-off; inactive = mostly below about 14%; also: read at 38.3 µM for the half of the compounds with a filed dose; 0% is about no effect
Shiga inhibitor: Shiga toxin inhibition; 290,000 tested, 9.2% active; Vero cells, Shiga toxin protein synthesis inhibition reporter; inhibition, % at 38.7 µM; in the data active = inhibition mostly above about 28%, no sharp cut-off; inactive = mostly below about 43%; also: 0% is about no effect
Pf growth 96h: P. falciparum growth inhibition at 96 hour, primary screen for plastid delayed-death inhibitors; P. falciparum luciferase reporter growth, 96 h; 320,000 tested, 6.9% active; Potency, µM (doses to about 28.7 µM), without a hit: at the top dose activity change, negative = inhibition, hits mostly inhibitors; AID 504834; also: potency is read from the fitted curve at half-maximal effect; % is scaled to controls: 0 for no effect and ±100 for the full control effect
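P. falciparum expressing integrated firefly luciferase, in erythrocytes at 2% hematocrit, 0.05% parasitemia, incubated with compounds 96 h at 37 C, 5% CO2. Growth inhibition read as loss of luminescence; two-generation exposure targets delayed-death apicoplast inhibitors.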
Pf growth 48h: P. falciparum growth inhibition at 48 hours (one generation). P. falciparum luciferase growth in erythrocytes, 48 h. Potency, µM (doses to about 28.7 µM), without a hit: top-dose activity change, negative = inhibition, usual class: inhibitors. 310,000 tested, 5.9% active; also: potency is read from the fitted curve at half-maximal effect; % is scaled to controls: 0 for no effect and ±100 for the full control effect
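First compound was added to culture medium, then infected red cells at 0.1% parasitemia and 2% hematocrit (final). After incubation at 37 C under 5% CO2, luciferase detection reagent was dispensed and light output recorded.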
NS1 inh: blocks influenza NS1 protein function | 270,000 tested, 0.4% active | Potency, µM (doses to about 46.1 µM), for the others: at the highest dose activity, positive = more growth | AID 2326; calls by dose curve; also: potency is read from the fitted curve at half-maximal effect; actives are rising curves; nearly all actives have a fitted effect of over 50% in size
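OD600 was taken as the measure of yeast growth restored by compound in an NS1-expressing S. cerevisiae strain. Cells had been washed out of glucose medium and diluted 1:100 into galactose -URA medium, pH 6.0.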
Active calls of the source: *; i = inactive; ? = inconclusive; . = no result given; + = active, no number; [ ] = dose if it differs, or a comment. Rows were chosen to be rich in hits. Some 21% of all compounds tested hit in one or more screens of this group. Unless noted, calls follow the shape of the dose curve; as a rule, active = well fitted inhibition curve with a large enough effect; inconclusive = small, poorly fitted or top-dose-only effect, or another doubt; inactive = no such curve, though single readings can be large or run the other way.

SMILES	CHX counter	Shiga inhibitor	Pf growth 96h	Pf growth 48h	NS1 inh
COC(=O)C1=C(c2ccc(OC(F)(F)F)cc2)C[C@@H]2CC[C@H]1N2C(=O)NCCOc1ccc(OC)cc1	.	.	5.9µM*	?	.
Cc1ccccc1SCC(=O)OCC(=O)Nc1sccc1C(N)=O	6	-4	-19%	-4%	-40%
COc1ccc(OC)c(NC(=O)CNC(=O)c2ccc([N+](=O)[O-])cc2)c1	12	-11	?	5%	2%
COCCC(=O)N1CCC(Oc2ccc(C(=O)NCc3nccn3C)cc2)CC1	11	-10	?	2%	-1%
COC(=O)C1=C(c2ccc(OC(F)(F)F)cc2)C[C@@H]2CC[C@H]1N2C(=O)NCCNC(C)=O	.	.	27%	?	.
CCC(CC)c1nnc(NC(=O)CN2C(=O)NC3(CCCC3)C2=O)s1	-2	-3	5%	?	-3%
O=C(NC1=NCCS1)NC12CC3CC(CC(C3)C1)C2	-3	1	1.2µM*	0%	-126%
Cn1c(SCC(=O)NNC(=O)c2ccc(Cl)cc2)nnc1-c1cccnc1	-3	-4	-10%	20%	.
O=c1cc(-c2ccccc2)nc2c(-c3ccccc3)c(C(F)(F)F)[nH]n12	2	-6	2%	13%	17%
CCCOc1c(Br)cc(C2C3=C(CCCC3=O)N(C)C3=C2C(=O)CCC3)cc1OC	-5	-5	-18%	9.3µM*	5%
CCOC(=O)c1c(C)nc2sc3c(=O)n(-c4ccc(C(C)=O)cc4)cnc3c2c1-c1ccc(Cl)cc1	-7	-18	3.7µM*	.	-2%
C/C(=N\NC(=O)C1CC1)c1ccc(OC(F)F)cc1	9	51*	?	?	-3%
O=C(NCc1ccc(Cl)cc1)C1CCN(S(=O)(=O)c2ccccc2)CC1	-5	-1	-8%	9%	-5%
COC(=O)C1=C(C(=O)OC)C(c2ccccc2O)c2sc(=O)[nH]c2S1 (stereo unspecified)	-4	-5	5%	10%	-32%
Fc1ccc2c(c1)nnn2C1CCN(Cc2c(Cl)cccc2Cl)CC1	-7	-4	10µM*	10µM*	1%
COc1ccc(NC(=O)COc2ccc(/C=C/c3cc[n+](C)cc3)cc2OC)cc1	-2	-3	-2%	1.9µM*	-4%
COc1cccc(NC(=O)N2CCN(S(C)(=O)=O)CC2)c1	-3	21	?	-5%	1%
Cc1cc(N/N=C/c2ccccc2O)nc(N2CCOCC2)n1	8	30	?	10µM*	-4%
CCN(CC)c1ccc(C(=O)c2ccccc2C(=O)O)c(O)c1	22*	28*	18%	1%	21%
COc1ccc(NC(=O)CN2C(=O)NC(c3ccccc3)(c3ccccc3)C2=O)cc1	6	34	27%	-20%	16%
CC(C)CCC[C@@H](C)[C@H]1CC[C@H]2[C@@H]3CC[C@@H]4C[C@H](O)CC[C@]4(C)[C@H]3CC[C@]12C	.	.	-17%	-4%	.
COC(=O)N/N=C(\C)c1ccc(OC(F)F)cc1	35*	80*	45%	94%	.
C/C(=N\Nc1ncc(Cl)cc1Cl)c1ccc(OC(F)F)cc1	50*	42*	80%	35%	-1%
CC(CCc1ccccc1)NC(=O)c1cc2sccc2n1C (stereo unspecified)	21*	37	34%	-6%	-20%
COc1ccc(C(C(=O)Nc2ccc(F)cc2)N(C(=O)Cn2nnc3ccccc32)C2CC2)cc1 (stereo unspecified)	-1	-2	?	5.9µM*	-10%
SMILES	CHX counter	Shiga inhibitor	Pf growth 96h	Pf growth 48h	NS1 inh
O=C(C[N+]12CCC(CC1)C(C(O)(c1ccccc1)c1ccccc1)C2)c1ccc(Br)cc1 (stereo unspecified)	-4	-4	8.3µM*	?	7%
Cn1c(Nc2ccccc2)nc2ccccc21	25*	52	?	3%	-12%
Cc1cc(O)c(-c2n[nH]c3c2C(c2cccc(O)c2)N(Cc2cccnc2)C3=O)cc1Cl (stereo unspecified)	-1	11	-7%	-19%	-11%
COC(=O)c1cccn(CC(=O)c2ccc(Cl)cc2Cl)c1=O	9	19	34%	?	.
COc1cccc(F)c1C(=O)NC(=O)Nc1ccc2nc(C)oc2c1	6	7	2.1µM*	2.1µM*	-2%
CC1Oc2ccccc2C=C1/C=N/NC(=O)[C@@H](C)NC(=O)OC(C)(C)C (stereo partly specified)	-2	10	?	?	4%
COc1ccc([C@]23Cc4ccccc4C(O2)C2=C(O3)C(=O)c3ccccc3C2=O)cc1	19*	i	45%[5.75 µM]	1.5µM*	23%
CCOC(=O)c1c(NC(=O)CSc2nnc(-c3cccnc3)n2Cc2ccco2)sc(C)c1C	-2	5	?	?	-8%
C[C@@H]1CCC2[C@](C)(CO)[C@@H](O)CC[C@]2(C)[C@@]12CC[C@@](CO)(CC(=O)O)O2 (stereo partly specified)	-8	-6	4%	7%	2%
Cn1c(-c2ccc3c(c2)OCO3)cc(=O)c2ccccc21	-3	-7	11%	?	0%
CCOC(=O)C1C(=O)CC(C)(O)C(C(=O)OCC)C1/C=C/c1ccccc1 (stereo unspecified)	-7	-13	24%	-22%	0%
CCC1CN(C(=O)N2CCC(C(=O)NCc3ccccc3OC)CC2)c2ccccc2O1 (stereo unspecified)	-8	-18	13µM*	?	5%
CNC(=S)Nc1ccc(Br)cc1	-2	-1	194%	3%	-5%
CCCn1c(Nc2nc3ccccc3n2C)nc2ccccc21	-4	-7	7.4µM*	7.4µM*	-189%
O=C(CNc1cc(S(=O)(=O)N2CCOCC2)ccc1N1CCCC1)NCc1ccco1	0	-6	-5%	-13%	.
O=C(NCc1ccc(F)cc1)C1CCN(S(=O)(=O)c2ccc(Cl)cc2)CC1	1	-5	-23%	3.7µM*	-8%
O=C(Cc1cn(-c2ccccc2)nc1-c1ccccc1)N1CCCCC1	3	-4	?	?	-6%
COc1ccc([C@]23Cc4ccccc4C(O2)C2=C(CC(C)(C)CC2=O)O3)cc1	1	i	0.6µM*	?	-9%
CC1(C)CC2CC(C)(CN2S(=O)(=O)c2ccc(C(=O)Nc3cc(S(=O)(=O)N4CCOCC4)ccc3Cl)cc2)C1 (stereo unspecified)	-2	17	2.6µM*	3.7µM*	?
COc1ccc(N(C(=O)Cn2nnc3ccccc32)C2(C(=O)NC3CCCC3)CCCCC2)cc1	-4	-11	13µM*	13µM*	8%
Cc1ccc(C)c(CN2CCC(n3nnc4cc(F)ccc43)CC2)c1	15	41	13µM*	8.3µM*	1%
COc1cc2c(cc1OC)C1O[C@](c3ccsc3)(C2)OC2=C1C(=O)CC(C)(C)C2	0	i	?	?	1%
COC(=O)N1C(=O)[C@@](c2ccccc2)(C(C)C)N1C(=O)OC	20*	10	-5%	-9%	-18%
CCc1ccc(N(C(=O)CNC(=O)c2ccco2)C(C(=O)NCC2CCCO2)c2ccccc2)cc1 (stereo unspecified)	-1	14	4%	-27%	1%
C=CCn1c(=O)/c(=C/c2ccc(O)cc2)s/c1=C(/C#N)c1nnc2n1CCCCC2	-2	13	?	?	-53%
COc1cc(/C=C/c2cccc[n+]2C)ccc1OCC(=O)Nc1ccccc1	-1	-4	0%	1µM*	-4%

High-throughput results: PubChem BioAssay, National Center for Advancing Translational Sciences (NCATS)
